# Test results taken from PubChem BioAssay (NCI).
# About 83,000 compounds went through this panel and 20% of them were active in at least one assay; those are over-represented in the sample as a whole.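 Note: values are percent growth. 100 is the growth of untreated cells, values between 100 and 0 indicate rising inhibition; between -100 and 0 indicates cell death.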 Values without a mark were called inactive. Calls of active or inactive are those of the source. The calls were made as follows: active = growth percent below 10; inactive = the rest.
# Legend:
# Assay in all cases: NCI-60 one-dose screen, 48 h (100 = growth as untreated, 0 = no growth, -100 = all killed)
# Conditions in all cases: 10 µM unless noted
# HCT-15 colon = system: HCT-15 colon
# HT29 colon = system: HT29 colon
# SNB-75 CNS = system: SNB-75 CNS
# SNB-19 CNS = system: SNB-19 CNS
# U251 CNS = system: U251 CNS
# PC-3 prostate = system: PC-3 prostate
# SK-MEL-5 melanoma = system: SK-MEL-5 melanoma
# UACC-62 melanoma = system: UACC-62 melanoma
# LOX IMVI melanoma = system: LOX IMVI melanoma
# SK-MEL-28 melanoma = system: SK-MEL-28 melanoma
# EKVX NSCLC = system: EKVX NSCLC
# SN12C renal = system: SN12C renal
# UO-31 renal = system: UO-31 renal
# TK-10 renal = system: TK-10 renal
# ACHN renal = system: ACHN renal
# CAKI-1 renal = system: CAKI-1 renal
# A498 renal = system: A498 renal
# MOLT-4 leukemia = system: MOLT-4 leukemia
# CCRF-CEM leukemia = system: CCRF-CEM leukemia
Compound,growth (HCT-15 colon),growth (HT29 colon),growth (SNB-75 CNS),growth (SNB-19 CNS),growth (U251 CNS),growth (PC-3 prostate),growth (SK-MEL-5 melanoma),growth (UACC-62 melanoma),growth (LOX IMVI melanoma),growth (SK-MEL-28 melanoma),growth (EKVX NSCLC),growth (SN12C renal),growth (UO-31 renal),growth (TK-10 renal),growth (ACHN renal),growth (CAKI-1 renal),growth (A498 renal),growth (MOLT-4 leukemia),growth (CCRF-CEM leukemia)
CCS(=O)(=O)N1CCN(c2ccc(Nc3ncc(C(N)=O)c(NC4CC4)n3)cc2)CC1,58.2%,76.2%,88%,105%,93.4%,92.4%,66.8%,101%,73.7%,83.3%,91.6%,62.8%,52.9%,87.3%,85.1%,97.6%,95.6%,51.7%,–
CC(C)(C)c1nc(-c2cccc(NS(=O)(=O)c3c(F)cccc3F)c2F)c(-c2ccnc(N)n2)s1,90.8%,8.76% (active),107%,111%,113%,100%,61.1%,30.9%,24.5%,37.1%,97.7%,80.1%,37.1%,65.2%,59.3%,56.4%,–,39.4%,59%
O=C(COc1ccc(/C=C2\Cc3ccc(Cl)cc3C2=O)cc1)Nc1nccs1,98.5%,108%,86.6%,83.8%,108%,96%,99.3%,95.3%,93%,122%,110%,95.7%,28.7%,138%,92.7%,90.1%,–,51.7%,59.5%
COC(=O)N[C@@H](C)CNc1nccc(-c2cn(C(C)C)nc2-c2cc(Cl)cc(NS(C)(=O)=O)c2F)n1,53.6%,7.99% (active),51.8%,108%,87.2%,90.7%,51.4%,-11% (active),37.5%,-0.756% (active),63.1%,66.9%,16.9%,52%,28%,34.2%,–,67.4%,89.8%
COc1cc(Nc2ncc(F)c(Nc3ccc4c(n3)N(COP(=O)(O)O)C(=O)C(C)(C)O4)n2)cc(OC)c1OC,21.4%,-0.77% (active),-95.5% (active),31.4%,29.5%,33.5%,43.8%,18.8%,-69% (active),45.6%,32.7%,22.8%,-23.9% (active),-43.8% (active),6.43% (active),-54.1% (active),–,29.6%,29.9%
CN1[C@@H]2CC[C@H]1/C(=C\c1ccccc1)C1=C2[C@@H](c2ccccc2)C(C#N)=C(N)O1,81.1%,67.7%,80.4%,83.6%,77.7%,72.8%,74.1%,73.9%,97.8%,104%,98.4%,75.2%,61.7%,89.5%,–,87.4%,70.3%,67.4%,70.6%
CC(=O)C1CC(C)CCC1C(C)C (stereo unspecified),104%,101%,81.1%,91.1%,107%,55.4%,98.9%,85.3%,86.6%,123%,106%,83.8%,67.4%,83.2%,87.8%,122%,–,83.1%,70.5%
COC(=O)Nc1nc2ccc(C(=O)c3ccc(N(C)C4COC4)cc3)cc2[nH]1,12.4%,0.909% (active),16.4%,26.9%,17.2%,24.2%,3.76% (active),34.3%,20.4%,56.9%,26.9%,30.9%,45.3%,66%,39%,31.2%,10%,10.5%,–
COc1cc2ncnc(Nc3ccc(F)c(Cl)c3)c2cc1NC(=O)/C=C/CN1CCCCC1,-49.7% (active),-63.4% (active),-97.8% (active),-47.5% (active),-77.1% (active),-58.3% (active),-99.8% (active),-84.3% (active),-90.2% (active),-85.5% (active),-40.3% (active),-76.1% (active),-90.2% (active),-88.8% (active),-97.9% (active),-85.4% (active),-80.4% (active),-13.1% (active),–
CCCCCCCCCNCCCCCCCCC,32.4%,0.373% (active),67.2%,82.2%,49%,59.4%,54.1%,83.2%,41.9%,43.5%,81.9%,59.5%,36.4%,70.4%,81.5%,42%,88.9%,49.7%,–
CC(=O)CC1CCCC1c1ccc2ccccc2c1 (stereo unspecified),103%,95.8%,93.8%,104%,94.4%,91.9%,101%,99.6%,97.8%,103%,102%,105%,84.7%,91.5%,101%,98.6%,97.6%,99.2%,–
COc1cc2c(c(OC)c1)C1c3ccccc3NC(=O)N1CC2 (stereo unspecified),18%,6.37% (active),7.13% (active),44.7%,16.8%,22.6%,15.7%,15.6%,41.3%,49.8%,42.1%,39%,36.8%,49.5%,44.9%,34.3%,–,30.6%,10.7%
CN1C/C=C\CCOc2cccc(c2)-c2ccnc(n2)Nc2cccc(c2)C1,-16.9% (active),-16.8% (active),-98.6% (active),0.69% (active),-52.9% (active),-41.9% (active),-95.1% (active),-62.7% (active),-79.4% (active),-76% (active),-14.7% (active),-41.5% (active),-79.3% (active),-53.2% (active),–,-87.9% (active),-77.8% (active),-20% (active),3.32% (active)
O=C(c1c(F)ccc(NS(=O)(=O)N2CC[C@@H](F)C2)c1F)c1c[nH]c2ncc(-c3cnc(C4CC4)nc3)cc12,44.1%,3.81% (active),37.7%,52.8%,42.4%,46.5%,22%,-22.9% (active),15.9%,-5.44% (active),58.5%,48%,25.9%,41.7%,–,16.7%,62.7%,16.3%,47.6%
C[C@@H](Oc1cc(C(=O)Nc2ccc(C(=O)N3CCN(C)CC3)cc2)nnc1N)c1c(Cl)ccc(F)c1Cl,46.9%,9.76% (active),71.2%,75.7%,52.1%,52.4%,36.8%,62%,33.2%,70.9%,72.5%,64.5%,48.4%,79.4%,91.8%,75.5%,–,34.8%,55.9%
c1cn2cc(-c3ccc4cn[nH]c4c3)nc(Nc3ccc(N4CCOCC4)cc3)c2n1,66.5%,32.7%,-3.9% (active),50.3%,41.5%,43.3%,71.4%,53.3%,56.4%,63%,83.9%,41.3%,65.1%,76.1%,–,39.4%,68.7%,61.8%,66.9%
COc1ccc(Cl)c(Nc2nc3ccccc3nc2NS(=O)(=O)c2cccc(NC(=O)C(C)(C)N)c2)c1,44.9%,27.7%,-20.2% (active),63.9%,35%,22.3%,57.1%,36.5%,25.8%,53.1%,48.5%,51.2%,8.83% (active),29.8%,40.3%,29%,–,13.4%,46.9%
